This is an account of results in PMC7819943, “Rice protein-binding microarrays: a tool to detect cis-acting elements near promoter regions in rice”.

Whole data set: some 68,000 sequences, median “fluorescence intensity (a.u.)” near 9,100, cut for the highest 2% near 16,000. This excerpt belongs to a sample that is enriched for the highest values.

Chain of OsWRKY34 (Q0JBA9 entry or part of it): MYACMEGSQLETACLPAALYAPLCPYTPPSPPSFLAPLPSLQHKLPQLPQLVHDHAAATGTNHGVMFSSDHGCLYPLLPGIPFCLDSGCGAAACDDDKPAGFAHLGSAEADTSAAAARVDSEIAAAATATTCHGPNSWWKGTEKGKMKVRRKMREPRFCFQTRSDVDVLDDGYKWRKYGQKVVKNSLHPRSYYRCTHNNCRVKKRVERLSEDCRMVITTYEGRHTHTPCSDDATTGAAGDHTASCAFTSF

For this experiment, the target named is OsWRKY34 (Oryza sativa, UniProt Q0JBA9 1-250). The experiment in a line: protein-binding microarray (RPBM); PBS, 2% BSA, 51.3 ng/ul salmon testes DNA, 50 uM zinc acetate, 200 nM TF, 25 C, 1 h; high values mean tight binding. Conditions: protein: recombinant; tags: N-terminal polyhistidine and DsRed monomer fusion (pET32a); label: CyDye5-dUTP incorporated in the synthesized complementary strand; 3' TTTTT single-stranded linker to array surface; dsDNA, one strand shown. The essentials:
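Transcription factors, each fused N-terminally to a polyhistidine tag and DsRed, were expressed in E. coli BL21-CodonPlus and purified on Ni–NTA. A custom Agilent array was made double-stranded by primer extension with Cy5-dUTP and blocked with 2% BSA. It was incubated with 200 nM protein in PBS, 2% BSA, salmon testes DNA and 50 µM zinc acetate at 25 °C for 1 h, then washed. The binding signal is per-feature fluorescence intensity (arbitrary units) read on an Axon 4000B scanner.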
As for “TTCGTTTCTGGCTTTTTCGTCGTGTTCCGATTTCAATCTCCGGAGTCACCTAGTGCAG”, the binding signal is 12700 fluorescence intensity (a.u.).

Turning to “TTTTGCGCGGATGGCCCTTTACTTTTCCCCTCTTGTCCTCCGGAGTCACCTAGTGCAG”, the binding signal was 10400 fluorescence intensity (a.u.).

As for “TTCACCCACGTTTCTGCCCAACCCTCTCACCCTAGCTTAGCGGAGTCACCTAGTGCAG”, the binding signal is 10800 fluorescence intensity (a.u.).

In the case of “GCGCGCGGGTGAGGAGGAGGAGGGGATGGGGAGGGGCCCGCGGAGTCACCTAGTGCAG”, the binding signal was 17700 fluorescence intensity (a.u.).

As to “AGTTTTATCCTGGGTTTGTGTTTGGTGCTGTTCTTGCGTGCGGAGTCACCTAGTGCAG”, the binding signal was 10200 fluorescence intensity (a.u.).

Turning to “CGCGCCCACCAGTCCACTCACGCGGTCACTCTCCTCCAGTCGGAGTCACCTAGTGCAG”, the binding signal is 8140 fluorescence intensity (a.u.).

As for “TTATGGTTGTTTTCTTCGGTTCTTTGTTTTTTTAAAAAAACGGAGTCACCTAGTGCAG”, the binding signal was 11600 fluorescence intensity (a.u.).

As for “TGTGTTGCTCTCTCTTCACTTGGTTGGCGGCGGCGCTGCGCGGAGTCACCTAGTGCAG”, the binding signal was 8060 fluorescence intensity (a.u.).

Consider “CAGCGGGCCCAGCAAGTCAGCCTCACATCTTCTTCTTCATCGGAGTCACCTAGTGCAG”, for which the binding signal was 8340 fluorescence intensity (a.u.).

Consider “CGCCTCGACGGGTTTGGATCTCGGGGTGGGATTAGAGGGGCGGAGTCACCTAGTGCAG”, for which the binding signal is 12900 fluorescence intensity (a.u.).

On to “CGGTTTTGACGGACGTGGTGCCCACGTGGCTAGTTTGACTCGGAGTCACCTAGTGCAG”, for which the binding signal was 8980 fluorescence intensity (a.u.).

“GATTAGGGTTGTTGCCGGGGTTTGTTTGGTGTTGCGGCGGCGGAGTCACCTAGTGCAG”: the binding signal is 8510 fluorescence intensity (a.u.).

With “ATTTTTTTTTGGCATAGTTTGTGTTCACTGCAAAAATCACCGGAGTCACCTAGTGCAG”, the binding signal is 9080 fluorescence intensity (a.u.).

On to “TCCACACACCCCGCTTGCTAACCAACCGTGACACGCAACCCGGAGTCACCTAGTGCAG”, for which the binding signal was 10100 fluorescence intensity (a.u.).

In the case of “CGACATCTCTGAAACATTTCTCCTCGACCACGGCAACCCACGGAGTCACCTAGTGCAG”, the binding signal is 8630 fluorescence intensity (a.u.).

As to “GAGAGGATGGAGGTGGATGAGGGAGAGGGGCGGGAGACCGCGGAGTCACCTAGTGCAG”, the binding signal is 9460 fluorescence intensity (a.u.).

For “TGGATGGCCTTTTGTCTCTTTGTATATTATATATTTAGTTCGGAGTCACCTAGTGCAG”, the binding signal was 8260 fluorescence intensity (a.u.).

“TGCCGCTGCCGCCGTGTGCCCGAGCGAGCCCACGCCCACACGGAGTCACCTAGTGCAG”: the binding signal was 8340 fluorescence intensity (a.u.).

For the sequence “ACCACCACCACCACCGCCCGCCAAGCGCGGCCCGCCCGACCGGAGTCACCTAGTGCAG”, the binding signal was 8720 fluorescence intensity (a.u.).

Regarding “CGTTTCTCTTTCTTTCTTCCCTTCGGTTTCTCCTCCTCTCCGGAGTCACCTAGTGCAG”, the binding signal is 10600 fluorescence intensity (a.u.).

As to “GGGGAGGGAAGGGATGGATCGGATGCGGGTTCGGGCGGTTCGGAGTCACCTAGTGCAG”, the binding signal was 8910 fluorescence intensity (a.u.).

As to “GGCTAGGTTGTGCGCGCCCTTCTCGATGTAGCAATAGCAACGGAGTCACCTAGTGCAG”, the binding signal is 8520 fluorescence intensity (a.u.).

As to “ATTTGTTCCCATCCATCTCGGCCCTGTCGCCATTGTGCCACGGAGTCACCTAGTGCAG”, the binding signal is 9450 fluorescence intensity (a.u.).

As to “CCTACCCCTACCGCTCCTGCCTGCTTCGCCCGCCGCCGCCCGGAGTCACCTAGTGCAG”, the binding signal is 8340 fluorescence intensity (a.u.).

For “AGTACTCCTCCGTTCTAAATTAGATGTCGTTTTGATTTTTCGGAGTCACCTAGTGCAG”, the binding signal is 8570 fluorescence intensity (a.u.).

On to “TGTTCGCGTCCATCGTTGACTTTTTCAACGCCATGCACGCCGGAGTCACCTAGTGCAG”, for which the binding signal was 30900 fluorescence intensity (a.u.).

In the case of “AGAATGGTCTTATATGTTGTGTAGTGGTGTGTGGGCGTGTCGGAGTCACCTAGTGCAG”, the binding signal is 8170 fluorescence intensity (a.u.).

In the case of “CAAACTTCTAATTTTTCCGTCACATCAAATGTTTGGATATCGGAGTCACCTAGTGCAG”, the binding signal was 34900 fluorescence intensity (a.u.).

As to “AAAAGGCGTTTGCTTGTTTTTGCTGTGGGTTAATTCGCCTCGGAGTCACCTAGTGCAG”, the binding signal is 8090 fluorescence intensity (a.u.).

Turning to “ATAGTCATTTATTTTGTGCTCTCGTATTTTTTTTCTGTTTCGGAGTCACCTAGTGCAG”, the binding signal is 9540 fluorescence intensity (a.u.).

Regarding “GGCTGGTTTGGTTTGTGGCTAAAATTGGCCTTACCAATTTCGGAGTCACCTAGTGCAG”, the binding signal is 10500 fluorescence intensity (a.u.).

As for “CGCCGCCTTTGCCACTATCGCTCCCTCCTCCAGCCGGATCCGGAGTCACCTAGTGCAG”, the binding signal was 10600 fluorescence intensity (a.u.).

For “AGTCCATCTAATTCGGCTGCACTCTTTTTCCCCTGTGAAGCGGAGTCACCTAGTGCAG”, the binding signal is 8530 fluorescence intensity (a.u.).

“GGTTCCAATTCGTCGCCTGATACTCCGATTCGAGTTCTTGCGGAGTCACCTAGTGCAG”: the binding signal is 12700 fluorescence intensity (a.u.).

Turning to “GCCCTCGTCGTCGTCCGACCACCCGATCCCGACGAGAACCCGGAGTCACCTAGTGCAG”, the binding signal was 8690 fluorescence intensity (a.u.).

For the sequence “TTTTCATCTGAGCTTATGTTCCAACTTTTATTTTTAATCACGGAGTCACCTAGTGCAG”, the binding signal is 8780 fluorescence intensity (a.u.).

In the case of “AAATGTGCTAAAAAGTCAACGGTGTCAAACATTTCGAAATCGGAGTCACCTAGTGCAG”, the binding signal was 16400 fluorescence intensity (a.u.).

Regarding “TCTCGTGTTCCTCTTCACTACCACTTCTAGAAGCTTCCTCCGGAGTCACCTAGTGCAG”, the binding signal is 8020 fluorescence intensity (a.u.).

In the case of “GAGCATTGGGTTGGGCCTTCCTTTCTTGTATTCGGCTTCTCGGAGTCACCTAGTGCAG”, the binding signal is 16500 fluorescence intensity (a.u.).

Consider “AGTTACTGAGTTAGACGTCTCAAGCTGTGTCGTGGAATAACGGAGTCACCTAGTGCAG”, for which the binding signal is 8700 fluorescence intensity (a.u.).

For “GGAGGGTCTGTTTTCTTGTGTGCGAGCCTTGCTAGTTGCTCGGAGTCACCTAGTGCAG”, the binding signal is 16500 fluorescence intensity (a.u.).

In the case of “GTCCGCTGCTTTTCTCCCTTGTCGGTTATTTTACCTCTTCCGGAGTCACCTAGTGCAG”, the binding signal is 18900 fluorescence intensity (a.u.).
